Measurements as given in ChEMBL document CHEMBL3988442, “University of Dundee, Small-Polar-MMV Screening Library” (2021).
Among all 48,000 compounds or so, about 13,000 (27%) showed an effect of 50% or more. Some of the results follow.

Test system: Wolbachia pipientis
Assay: Anti-Wolbachia Cell-Based Screen
Format: functional
Design: scale not given: in the data most compounds retested in dose-response had high values
Settings: 5 µM

| SMILES | Percent Effect |
| --- | --- |
| Cc1nc(CCN2CCCCC2)n(-c2ccc(F)cc2)n1 | -12.73% |
| Cn1c(C(F)(F)F)nn(CCNC(=O)c2cnc3ccccc3n2)c1=O | 1.982% |
| COCCNC(=O)CN(C)C(C)c1nc(C)no1 (stereo unspecified) | 119.8% |
| CN(C)C(=O)CO[C@H]1CN(Cc2ccoc2)[C@@H]2COC[C@H]12.O=C(O)C(F)(F)F | 107.9% |
| CN(C)C(=O)CCC(=O)NCc1cccnc1-n1cnc2ccccc21 | -4.725% |
| CCCc1noc(CCC(=O)N2CCCC2c2noc(C3CC3)n2)n1 (stereo unspecified) | -5.991% |
| Cc1ccc(CN(Cc2ccccn2)C(=O)CCC2CCCN(C)C2)s1 (stereo unspecified) | -9.083% |
| CCc1nnc(SCC(=O)N2CCc3[nH]nc(C4CCC4)c3C2)o1 | 38.87% |
| Nc1ncc(-c2ccc(NC(=O)[C@@H]3CCCCN3)cc2)cn1 | 109.3% |
| O=C(O)[C@@H]1CN(CCOCCO)C[C@H]1c1ccccc1 | -10.46% |
| Cc1ccoc1C(=O)N1CCOC2(CCCC2)C1 | -7.54% |
| Cc1ccc(CN2CCc3onc(C(=O)NC(C)C)c3C2)o1.O=C(O)C(F)(F)F | 106.2% |
| FC(F)(F)c1ccc2[nH]c([C@H]3CCNC3)nc2c1 | -0.9457% |
| O=C1CC[C@H]2[C@H](CCN2C(=O)C2CCCO2)N1Cc1ccncc1 (stereo partly specified) | 9.155% |
| O=C(Nc1ccccc1)N1CCn2c(nnc2C2CCNCC2)C1 | 105.9% |
| Cc1cc(C(=O)N2CCc3c(CN(C)C)nn(C)c3C2)[nH]n1 | 109.1% |
| Cc1ccc(-c2cc(N)c(=O)n(C(C)C(N)=O)n2)o1 (stereo unspecified) | 92.46% |
| Cn1c(CN2CCC(O)CC2)nnc1C1CCCN(C(=O)C2CNC2)C1 (stereo unspecified) | 15.55% |
| Cc1nc(C)c(CC(=O)NCc2ccccc2F)s1 | 8.727% |
| CCc1nc(CNC(C)c2cccc(N3CCCC3=O)c2)cs1.Cl (stereo unspecified) | 4.92% |
| N#Cc1cn(C2CC2)c(=O)n(CC(O)c2ccccc2F)c1=O (stereo unspecified) | -13.9% |
| O=C(NCC(F)(F)C(F)F)c1ccncc1 | -18.96% |
| CN(C)c1cc(CNc2cncc(-n3cccn3)n2)ccn1 | 94.25% |
| CCCn1cc(C(=O)N[C@H]2CC[C@H](n3cnnc3)CC2)c(C)n1 | -5.85% |
| Cc1nccn1C1CCCN(C(=O)c2cnn(C)c2C2CC2)C1 (stereo unspecified) | 89.3% |
| Cc1cccc(-c2ccc(C(=O)NCC(C)(C)C(N)=O)c(=O)[nH]2)c1 | 6.298% |

| SMILES | Percent Effect |
| --- | --- |
| CCS(=O)(=O)N1CCC2(CN(c3cccc(C)n3)C2)C1.O=C(O)C(F)(F)F | 1.878% |
| CC(NC(=O)CCCOc1cccc(F)c1)c1ccncc1 (stereo unspecified) | -15.4% |
| COC(=O)C(CNC(=O)Nc1nncs1)Cc1ccc(F)cc1 (stereo unspecified) | 5.054% |
| O=C(Nc1cc(C(F)(F)F)ccc1Cl)c1ccc(N2CCOCC2)nn1 | -2.027% |
| CC1CCCCN1C(=O)c1coc(COc2cccc3cnccc23)n1 (stereo unspecified) | -5.431% |
| O=C(NC1CCCCC1)C1CCCN(C(=O)Nc2ccccn2)C1 (stereo unspecified) | 6.063% |
| CO[C@H]1COCCN(C(=O)c2ccc(C(F)(F)F)cc2)C1 | -0.5949% |
| Cc1ccsc1[C@@H]1CCN(C(=O)Cc2ccc(O)cc2)C[C@H]1O | -5.599% |
| CCn1cnnc1CNC(=O)N(C)Cc1cccc(Cl)c1Cl | -4.031% |
| CCn1nc(CC(C)C)cc1C(=O)NCCCN1CCOCC1 | 125.1% |
| Cc1cc(C)cc(OCCC(=O)N2CCCC(n3cncn3)C2)c1 (stereo unspecified) | -4.983% |
| COC(=O)C(O)C1CCN(CCc2ccncc2)CC1 (stereo unspecified) | -5.946% |
| Cc1cnn(CC2CCN(c3cc(C(C)C)nc4ccnn34)CC2)c1 | -2.497% |
| O=C(c1cc[nH]n1)N1CCOCC2(C1)CN(c1ccccc1)C(=O)CO2 (stereo unspecified) | 99% |
| Cc1nc2ccccc2nc1CN1CCCCC1Cn1cccn1 (stereo unspecified) | -6.205% |
| O=C(O)C(F)(F)F.O=C(O)C(F)(F)F.c1cnc(N2CCC3(CC2)CC(NCC2CC2)c2ccccc23)nc1 (stereo unspecified) | 1.529% |
| O=C(O)C(F)(F)F.O=C(c1ccoc1)N1C[C@@H]2OCCN(c3ncccn3)[C@@H]2C1 | 85.6% |
| CC(C)NC(=O)N1CC[C@@H](N(C)C)[C@@H]1Cc1ccccc1.O=C(O)C(F)(F)F | 0.7735% |
| Cc1ccc(C)c(OC(C)C(=O)NCCNc2cccnc2)c1 (stereo unspecified) | 16.95% |
| COCCN1CCN(C)C2(CCN(C(=O)c3ccnnc3)CC2)C1=O.O=C(O)C(F)(F)F | 1.549% |
| Cc1occc1C(=O)N1CCC2(CCC(=O)N(CC(N)=O)C2)CC1 | 0.6674% |
| O=c1[nH]nc2c(N3CCCCCC3)nccn12 | 114.9% |
| CC(=O)NCCNC(=O)c1cnc2c(c1)nc(-c1ccccc1Cl)n2C | -9.781% |
| CSC(C)(C)CNC(=O)NC1CCSCC1 | -7.35% |
| Cc1ccc(CN2CCCN(Cc3cscn3)CC2)cc1 | 8.803% |
| CCN1CCN(C(=O)NC(C)c2noc(-c3ccccc3)n2)CC1 (stereo unspecified) | 0.3597% |

| SMILES | Percent Effect |
| --- | --- |
| Cc1cc(S(=O)(=O)N2CCCc3ccc(F)cc32)sc1C(=O)O | -10.9% |
| CC(=O)N1CCn2c(-c3ccccc3)cnc2C12CCNCC2.O=C(O)C(F)(F)F.O=C(O)C(F)(F)F | -11.86% |
| CCc1nccn1C1CCCN(C(=O)c2cc3nc(C)ccc3o2)C1 (stereo unspecified) | -10.67% |
| O=C(c1cc(Br)c[nH]1)N1CCN(Cc2ccco2)CC1 | -4.103% |
| Cc1c(NCCCOc2cccc(C#N)c2)cccc1C(N)=O | -5.343% |
| CC(C)NC(=O)N1CCC2(CC1)C(=O)NCCN2Cc1ccccc1.O=C(O)C(F)(F)F | -27.1% |
| Cc1nc(C2CCCN2CC(=O)Nc2c(C)n[nH]c2C)no1 (stereo unspecified) | 89.73% |
| CC(C)c1nc(C2CCCN2CCS(C)(=O)=O)no1 (stereo unspecified) | 108.9% |
| Cc1ccccc1-c1cc(NC(=O)NC2CC2)n(CCO)n1 | -65.06% |
| CN1CC(=O)N(c2ccccc2)CC12CCN(S(C)(=O)=O)C2.O=C(O)C(F)(F)F (stereo unspecified) | 10.77% |
| NC(=O)N1C[C@H](NC(=O)c2cscn2)[C@@H]2OCCC[C@@H]21 | 101.9% |
| CC(=O)N1N=C(c2ccco2)OC1C(=O)NCCc1ccc(F)cc1 (stereo unspecified) | 117.3% |
| CC(C)(C)C(=O)NCCNCc1ccc(Cl)c2cccnc12 | -7.376% |
| CCS(=O)(=O)CC(=O)Nc1ccccc1N1CCc2ccccc21 | -1.356% |
| CN(C)c1cc(NCc2cnc3n2CCN(CC2CC2)CC3)ncn1.O=C(O)C(F)(F)F | 3.56% |
| CCOC(C)c1nc(Cn2cc(-n3cccc3)cn2)cs1 (stereo unspecified) | -7.68% |
| COC1CN(C(=O)NC2CCCC2)CCC(=O)N(C)c2ccccc21 (stereo unspecified) | 116.2% |
| CC1=Nc2c(c(=O)[nH]n2C(C)C)C(c2ccc(F)c(F)c2)S1 (stereo unspecified) | 0.5897% |
| O=C(c1ccc(C(F)(F)F)cc1)N1C[C@@H](CN2CCCCC2)[C@@H](CO)C1 | -17.56% |
| CN(C)CCN1CCO[C@@H]2CCN(C(=O)c3cccn3C)CC[C@H]21 | 111.2% |
| COCc1nccc(C2CCCN(Cc3ccc(SC)cc3)C2)n1 (stereo unspecified) | -16.87% |
| CCc1cc(C(F)(F)F)c2c(C)nn(CC(=O)O)c2n1 | -1.783% |
| CN1CC(=O)N(c2ccccc2)CC12CCN(Cc1cccnc1)C2.O=C(O)C(F)(F)F.O=C(O)C(F)(F)F.O=C(O)C(F)(F)F (stereo unspecified) | -4.544% |
| CC(=O)N1CCC2(CCN(CC3CCCCC3)C2)CC1 | -14.93% |
| Cc1cc(S(=O)(=O)NCC[S+](C)[O-])c(F)cc1F (stereo unspecified) | 90.6% |
| Clc1ccc(C2(NCc3noc(C4CC4)n3)CCOCC2)cc1 | -0.4021% |

| SMILES | Percent Effect |
| --- | --- |
| Cn1cc(CN2C[C@@H]3CCCO[C@@H]3[C@H](N3CCCC3=O)C2)cn1.O=C(O)C(F)(F)F | -11.94% |
| Cc1cc(C(=O)N2CCC(c3nccn3Cc3ccccn3)CC2)no1 | -9.373% |
| O=C(O)C(F)(F)F.c1coc(CN2CCc3onc(Cn4cccc4)c3C2)c1 | -0.2735% |
| COCCN1CCN(CC(C)(O)c2cccc(C(F)(F)F)c2)CC1 (stereo unspecified) | 78.04% |
| Cc1nc(N2CCOCC2)nc2c1CCN(C(=O)C1(C#N)CC1)CC2 | -22.43% |
| Cc1ccn(CCC(=O)N2CCCC(Cc3cccnc3)C2)n1 (stereo unspecified) | 122.4% |
| Cc1cccc(=O)n1CCCNc1nc(N(C)C)nc2c1CCNC2 | 32.54% |
| Cc1cscc1C(=O)N1CCCC1CC(=O)c1cnn(C)c1 (stereo unspecified) | 127.4% |
| Cn1nccc1C(=O)N1C[C@@H]2CN(S(C)(=O)=O)CCO[C@@H]2C1 | 115.5% |
| Cc1nnc([C@@H]2CCO[C@@H]3CCN(C(=O)Cc4ccccn4)C[C@@H]32)o1 | -1.99% |
| CCc1n[nH]c(C2CN(C(=O)c3csnn3)CCO2)n1 (stereo unspecified) | 5.505% |
| CCC1(C(=O)O)CCCN(CCOCc2ccccc2)C1 (stereo unspecified) | 2.602% |
| Cc1nc(C2CCCN2CCc2ccccn2)no1 (stereo unspecified) | 0.4664% |
| CCc1ccc(NC(=O)C2OC(c3cccs3)=NN2C(C)=O)cc1 (stereo unspecified) | 3.495% |
| CCCNC(=O)C[S+]([O-])Cc1csc(C2CCCCC2)n1 (stereo unspecified) | 9.015% |
| O=c1nc(SCc2cccnc2)c2c(n1CCO)CCCC2 | 8.765% |
| CSC(C)C(=O)N1CCN(CC(C)(C)O)CC1 (stereo unspecified) | -3.379% |
| F[C@@H]1CN(Cc2ccccc2)C[C@@H]1OCc1nc2ccccc2[nH]1 | -3.249% |
| Cc1cc(C)nc(C2CCN(C(=O)CO)CC2)n1 | 128.5% |
| Cc1ccc(F)c(C(=O)N2CCN(S(C)(=O)=O)[C@@H](C)C2)c1 | 7.436% |
| Cn1cc(CN2CCc3c(nnn3C)C2COCc2ccccc2)cn1.O=C(O)C(F)(F)F (stereo unspecified) | -8.957% |
| CCC(CNC(=O)N1CCOCC2(CCOCC2)C1)c1ccccc1 (stereo unspecified) | -24.39% |
| Cc1c(CNC(=O)C2CCCN2C(=O)C2CC2)oc2ccccc12 (stereo unspecified) | -1.359% |
